Assay [1] in a line: Confirmatory screen GU Rhodamine qHTS for Zika virus inhibitors qHTS (AID 1347157). Also: potency is read from the fitted curve at half-maximal effect; nearly all actives have a fitted effect of over 70% in size. The method, boiled down: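 Unlinked NS2B/NS3, 25 nM; Rhod110 peptide, 1.5 microM; compounds, up to 114 microM. Reaction run 15 min at RT in 10 mM Tris-HCl pH 8.0, 0.01% Tween 20; kinetic fluorescence change fitted with a 4-parameter Hill model.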
Background: qHTS replaces the single test concentration by a dilution series.

A short description of assay [2]: Confirmatory screen NINDS Rhodamine qHTS for Zika virus inhibitors (AID 1347161). Also: potency is read from the fitted curve at half-maximal effect; nearly all actives have a fitted effect of over 60% in size. The method, boiled down: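 Rhodamine110-peptide cleavage (1.5 µM substrate) by 25 nM linked NS2B-NS3 enzyme at pH 8.0 (Tris, Tween 20), after 15 min RT preincubation with compounds; 15-min fluorescence change normalized to controls and Hill-fitted.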
Assay [3] relates to Zika virus NS2B-NS3 protease (linked construct). As to the kind of experiment: 384 well plate NINDS Rhodamine confirmatory qHTS for Zika virus inhibitors (AID 1347164). Also: nearly all actives have a fitted effect of over 65% in size. Also: potency is read from the fitted curve at half-maximal effect.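 As to activity change, negative = inhibition: top concentration of the series differs between compounds; plate controls were no-inhibitor control for no effect and no-enzyme control for full effect.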 The method, boiled down: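 Compounds are incubated about 15 minutes with linked protease (5, 30 or 60 nM final). Rhodamine 110-tagged Ac-LKRR substrate (10 microM final) is added and fluorescence measured after 25 minutes.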

A short description of assay [4]: ZIKV-mCherry secondary qHTS for Zika virus inhibitors (AID 1347158). Also: top concentration of the series differs between compounds. The method, boiled down: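 After overnight seeding at 37 °C, Vero cells receive compound and then ZIKV-mCherry (MOI 1). Following 48-72 h infection, cells are fixed, counterstained with Hoechst, and imaged; percent infected cells is derived from an mCherry intensity cut-off of 450 RFU.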
Assay [5] relates to Zika virus NS2B-NS3 protease (linked). Description: 384 well plate NINDS AMC confirmatory qHTS for Zika virus inhibitors (AID 1347163). Also: potency is read from the fitted curve at half-maximal effect; nearly all actives have a fitted effect of over 50% in size. The method, boiled down: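 Linked protease 5/30/60 nM final; cpds up to 1 mM final, ~15 min preinc. Substrate Ac-VKTGKR-AMC 30 microM final. RT, dark, 25 min; FI ex 355/em 460; normalized to no-enzyme/no-inhibitor ctrls.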
Assay [6] can be described thus: Tertiary RLuc qRT-PCR qHTS assay for Zika virus inhibitors (AID 1347169). Also: top concentration of the series differs between compounds; % is scaled to controls: 0 for no effect and ±100 for the full control effect; nearly all actives have a fitted effect of over 55% in size. The method, boiled down: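 Orthogonal cell-based infection assay using recombinant ZIKV-RLuc (Cambodian) in Vero cells; compound added prior to virus at MOI 1-2. Incubation lasts 48-72 hrs at 37 degrees C before live-cell Renilla substrate is added and luminescence measured.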
Assay [7] in a line: AP1 Signaling Pathway (AID 357; active = well fitted curve in either direction with a large enough effect, not every such curve was filed as active;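 also: ME-180 reporter cells stimulated with EGF at its EC50 level; % is scaled to controls: 0 for no effect and ±100 for the full control effect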). Particulars: ME-180 AP-1-bla reporter, EGF-induced, beta-lactamase ratio, 5 h; at 17.2 µM (top of the series). The method, boiled down:
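Titration-series screen for positive or negative modulators of EC50 EGF-induced signaling in ME-180 cells carrying an AP-1-driven beta-lactamase reporter. After 5 hours at 37 degrees Celsius, CCF4 460nm/530nm emission ratio gave %Activity; AC50 values derived.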

In assay [8] the target is Cytochrome P450 1A2 (Homo sapiens) (UniProt P05177). Description: p450-cyp1a2 (AID 410; calls by dose curve; also: potency is read from the fitted curve at half-maximal effect). The method, boiled down: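 Inhibition was calculated relative to 57 uM furafylline (full inhibition). The reaction used human CYP1A2 at 20nM with Luciferin-ME at its Km, 100uM, driven by an NADPH-regenerating system for 60 min at room temperature.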
Sequence of Cytochrome P450 1A2 (Homo sapiens) (P05177 whole entry, looked up): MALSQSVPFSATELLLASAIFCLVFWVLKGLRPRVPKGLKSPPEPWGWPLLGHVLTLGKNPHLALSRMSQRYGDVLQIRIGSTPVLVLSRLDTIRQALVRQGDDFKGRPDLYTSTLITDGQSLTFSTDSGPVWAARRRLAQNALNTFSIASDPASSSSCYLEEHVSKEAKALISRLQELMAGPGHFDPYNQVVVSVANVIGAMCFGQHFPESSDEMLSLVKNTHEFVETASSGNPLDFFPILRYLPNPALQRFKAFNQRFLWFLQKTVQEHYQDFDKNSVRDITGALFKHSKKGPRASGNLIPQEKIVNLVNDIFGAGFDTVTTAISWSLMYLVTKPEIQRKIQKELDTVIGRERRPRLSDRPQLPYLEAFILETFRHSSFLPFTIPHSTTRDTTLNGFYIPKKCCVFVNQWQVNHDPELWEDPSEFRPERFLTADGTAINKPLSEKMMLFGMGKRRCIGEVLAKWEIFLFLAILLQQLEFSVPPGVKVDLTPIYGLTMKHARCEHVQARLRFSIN
The nature of assay [9]: NFAT Signaling Pathway (AID 444; active = well fitted curve in either direction with a large enough effect, not every such curve was filed as active;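 also: carbachol stimulus at about its EC50 of 1 µM final; % is scaled to controls: 0 for no effect and ±100 for the full control effect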). Particulars: Jurkat NFAT-bla M1, carbachol, beta-lactamase ratio, 5 h; at 17.2 µM (top of the series). The method, boiled down: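 Jurkat cells carrying an NFAT-driven β-lactamase reporter and co-transfected muscarinic M1 receptor were treated with compound plus carbachol (1 uM final, an EC50 level) for 5 h at 37 °C. CCF4 loading followed for 1 h at RT; 460/530 nm ratio gave %activity.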

Assay [10] can be described thus: Stat Signaling Pathway (AID 446; active = well fitted curve in either direction with a large enough effect, not every such curve was filed as active;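 also: ME-180 cervical cancer cells given 40 pM IL-6 alongside compound; SIE-controlled beta-lactamase reporter measured as 460/530 nm FRET emission ratio; % is scaled to controls: 0 for no effect and ±100 for the full control effect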). The conditions noted are these: ME-180 SIE beta-lactamase reporter, IL-6 stimulated, 5 h; at 17.2 µM (top of the series). The method, boiled down: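 ME-180 cells carrying a SIE-driven beta-lactamase reporter are stimulated with 40 pM IL-6 for 5 h at 37C in the presence of compound. The 460/530 nm FRET substrate ratio is read after 2.5 h at RT. Data are normalised to 300 pM IL-6 and to 125 nM JAK inhibitor controls.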

In assay [11] the target is Glucocorticoid receptor (Homo sapiens) (UniProt P04150). Description: GR-GFP Redistribution (AID 450;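 active = compounds whose dose series gives a full or clear partial fitted curve of increased nuclear translocation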; also: potency is read from the fitted curve at half-maximal effect). The conditions noted are these: U2OS GR-GFP nuclear translocation, laser cytometry, 2 h.
Sequence of Glucocorticoid receptor (Homo sapiens) (P04150 whole entry, looked up): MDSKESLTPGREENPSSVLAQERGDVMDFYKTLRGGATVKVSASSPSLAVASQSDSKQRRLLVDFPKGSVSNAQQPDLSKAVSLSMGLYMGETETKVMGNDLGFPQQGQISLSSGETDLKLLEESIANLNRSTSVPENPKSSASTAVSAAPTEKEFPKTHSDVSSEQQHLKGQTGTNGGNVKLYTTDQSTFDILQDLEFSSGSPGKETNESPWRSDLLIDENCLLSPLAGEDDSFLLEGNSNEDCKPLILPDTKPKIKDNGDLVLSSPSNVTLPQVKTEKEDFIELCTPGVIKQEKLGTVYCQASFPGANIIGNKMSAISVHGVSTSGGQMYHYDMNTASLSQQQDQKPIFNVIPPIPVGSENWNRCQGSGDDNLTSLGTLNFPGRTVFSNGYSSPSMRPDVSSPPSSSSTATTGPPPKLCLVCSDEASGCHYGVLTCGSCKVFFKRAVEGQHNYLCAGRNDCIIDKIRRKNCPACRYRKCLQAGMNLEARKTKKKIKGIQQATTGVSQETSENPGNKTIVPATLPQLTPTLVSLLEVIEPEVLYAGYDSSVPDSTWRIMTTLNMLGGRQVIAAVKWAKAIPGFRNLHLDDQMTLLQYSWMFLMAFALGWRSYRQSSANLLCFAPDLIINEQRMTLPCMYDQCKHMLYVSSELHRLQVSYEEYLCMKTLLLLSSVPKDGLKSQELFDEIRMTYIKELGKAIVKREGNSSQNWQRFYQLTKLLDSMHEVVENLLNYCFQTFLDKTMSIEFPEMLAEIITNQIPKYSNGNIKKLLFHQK
For assay [12] the target is unchanged. Description: GR-EFC Redistribution (AID 451; calls by dose curve; also: potency is read from the fitted curve at half-maximal effect). Particulars: CHO-K1 GR-EFC translocation, beta-gal luminescence, 2 h. The method, boiled down:
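CHO-K1 cells stably expressing nuclear-localized β-gal enzyme acceptor and GR fused C-terminally to the enzyme donor fragment; ligand-driven nuclear translocation restores β-gal by complementation. Compounds titrated up to 46 uM final, 2 h at 37 °C; luminescence read.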

In assay [13] the target is 3',5'-cyclic-AMP phosphodiesterase 4B (Homo sapiens) (UniProt Q07343). Description: qHTS Assay for Inhibitors of PDE-IV (AID 607; active = well fitted activation curve with a large enough effect in the main read-out, with a control signal flat, not every such curve was filed as active; also: % of control where 0% means no effect). The method, boiled down:
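HEK293 ACTOne cells with CNG channel (1000/well), endogenous PDE4; membrane potential dye, compounds up to 22.9 uM final. Fluorescence Ex 535/Em 590; RO 20-1724 (100 uM final) as reference.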

Assay [14] concerns the target Cytochrome P450 2C9 (Homo sapiens) (UniProt P11712). As to the kind of experiment: qHTS Assay for Inhibitors and Substrates of Cytochrome P450 2C9 (AID 883). Also: % is scaled to controls: 0 for no effect and ±100 for the full control effect; nearly all actives have a fitted effect of over 60% in size. The method, boiled down: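 A luminogenic readout tracked human CYP2C9 (10nM) converting deoxyluciferin (100uM, at KM) in 25mM KPO4 during 60 min at 37C with regenerated NADPH. Values normalized to 57uM sulphaphenazole as complete inhibition.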

Assay [15] has as its target Cytochrome P450 3A4 (Homo sapiens) (UniProt P08684). Description: qHTS Assay for Inhibitors and Substrates of Cytochrome P450 3A4 (AID 884). Also: potency is read from the fitted curve at half-maximal effect; nearly all actives have a fitted effect of over 50% in size. The method, boiled down: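 20 nM human CYP3A4 with 25 uM Luciferin-PPXE (at KM) in 200 mM KPO4, preincubated 10 min with compound; NADPH regeneration started a 60 min RT reaction. Luciferin detected by luminescence, normalized to 57 uM ketoconazole as full inhibition.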

Assay [16] has the same target. Description: qHTS Assay for Activators of Cytochrome P450 3A4 (AID 885). Also: nearly all actives have a fitted effect of over 65% in size. The method, boiled down: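 Human CYP3A4 (20 nM) with Luciferin-PPXE at 25 uM (its KM) in 200 mM KPO4; 10 min compound preincubation, then NADPH regeneration and 60 min reaction at RT. Luciferin read by luminescence; normalized to 57 uM ketoconazole full inhibition.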
For assay [17], the target named is Cytochrome P450 2D6 (Homo sapiens) (UniProt P10635). Description: qHTS Assay for Inhibitors and Substrates of Cytochrome P450 2D6 (AID 891).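 Also: luciferin methyl ether substrate demethylated by CYP2D6 with NADPH regeneration; % is scaled to controls: 0 for no effect and ±100 for the full control effect; nearly all actives have a fitted effect of over 60% in size.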 The method, boiled down: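 Human CYP2D6 (5 nM) with 30 uM Luciferin-ME EGE (at Km) in 100 mM KPO4, compound preincubated 10 min, then NADPH regeneration system for 60 min at room temperature. Luciferin read by luminescence; normalized to 1.43 uM quinidine.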

In assay [18] the target is Cytochrome P450 2C19 (Homo sapiens) (UniProt P33261). As to the kind of experiment: qHTS Assay for Inhibitors and Substrates of Cytochrome P450 2C19 (AID 899). Also: nearly all actives have a fitted effect of over 60% in size. Also: potency is read from the fitted curve at half-maximal effect. The method, boiled down:
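NADPH-dependent conversion of Luciferin-H EGE (10uM, at KM) by 5nM enzyme in 50mM KPO4, 60 min at 37C following 10 min compound preincubation. Stopped with luciferin detection buffer; luminescence read after 20 min.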

The nature of assay [19]: qHTS Assay for Lipid Storage Modulators (AID 1519; calls by dose curve). The conditions noted are these: Drosophila S3 cells, BODIPY lipid droplet/cell ratio, laser cytometry, cells loaded with oleic acid. The method, boiled down: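 Cells seeded at 5,000 per well were treated with compounds over a concentration series and loaded with oleic acid (400 uM, as added). Lipid droplet fluorescence (488 nm excitation, 500-530 nm channel) was read by laser-scanning cytometry and normalized to 20 uM Triacsin C.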

Assay [20] has as its target Ubiquitin carboxyl-terminal hydrolase 1 (Homo sapiens) (UniProt O94782). As to the kind of experiment: Inhibitors of USP1/UAF1: Pilot qHTS (AID 504865). Also: potency is read from the fitted curve at half-maximal effect; nearly all actives have a fitted effect of over 35% in size. The method, boiled down: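 Kinetic fluorescence assay: 1nM USP1/UAF1, 15 min compound preincubation, then 150nM Ub-Rho; 480/540 nm.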
The target of assay [21] is DNA dC->dU-editing enzyme APOBEC-3G (Homo sapiens) (UniProt Q9HC16). Description: qHTS for inhibitors of Vif-A3G interactions: Validation (AID 588379). Also: 0% is about no effect. The method, boiled down: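 HeLa cells stably expressing Vif and A3G-eYFP, 700 cells/well, incubated overnight at 37 deg C, then exposed to compound overnight at 37 deg C. Inhibition of Vif-mediated degradation read as increased yellow fluorescence (Ex 488/Em 500-530) by laser-scanning cytometry.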
Sequence of DNA dC->dU-editing enzyme APOBEC-3G (Homo sapiens) (Q9HC16 whole entry, looked up): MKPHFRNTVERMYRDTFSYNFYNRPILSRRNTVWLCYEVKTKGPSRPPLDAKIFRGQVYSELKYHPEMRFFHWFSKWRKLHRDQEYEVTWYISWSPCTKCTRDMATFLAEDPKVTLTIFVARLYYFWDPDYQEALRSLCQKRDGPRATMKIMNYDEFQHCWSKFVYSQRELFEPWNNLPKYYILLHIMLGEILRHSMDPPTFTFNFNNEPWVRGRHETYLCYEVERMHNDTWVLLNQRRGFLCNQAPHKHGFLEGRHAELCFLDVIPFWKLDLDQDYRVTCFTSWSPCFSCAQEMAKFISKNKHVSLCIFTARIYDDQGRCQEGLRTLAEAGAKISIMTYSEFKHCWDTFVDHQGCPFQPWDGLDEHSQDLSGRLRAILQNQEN

A short description of assay [22]: Confirmatory qHTS for small molecule stabilizers of the endoplasmic reticulum resident proteome: Secreted ER Calcium Modulated Protein (SERCaMP) assay (AID 1508628). Also: potency is read from the fitted curve at half-maximal effect; nearly all actives have a fitted effect of over 40% in size. The method, boiled down: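 We seeded SH-SY5Y-GLuc-SERCaMP cells, added compounds (three concentrations in the primary run, eleven up to 76.6 uM in confirmation), incubated 16 h, depleted ER calcium with thapsigargin, and read luciferase 4 h later.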

A short description of assay [23]: Primary qHTS for small molecule stabilizers of the endoplasmic reticulum resident proteome: Secreted ER Calcium Modulated Protein (SERCaMP) assay (AID 1508630). Also: % is scaled to controls: 0 for no effect and ±100 for the full control effect. The method, boiled down: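 GLuc-SERCaMP-expressing SH-SY5Y cells, pretreated 16 h with compound, are challenged with thapsigargin to empty ER calcium stores; after 4 h, coelenterazine is added directly to the medium and luminescence is imaged.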

The text below walks through data of PubChem BioAssay (NCATS).

Where “and” joins values, the source holds several entries; their conditions need not be identical. Equal entries are not always repeated. Records with an inconclusive call do not appear. The source holds several records for some structures; these can differ, active in one and inactive in another. Calls of active or inactive are those of the source. Unless noted, calls follow the shape of the dose curve; as a rule, active = well fitted curve in the direction sought with a large enough effect; inconclusive = small, poorly fitted or top-dose-only effect, or another doubt; inactive = no such curve, though single readings can be large; an effect the other way counts as inactive or inconclusive.

Sequence of Cytochrome P450 3A4 (Homo sapiens) (P08684 whole entry, looked up): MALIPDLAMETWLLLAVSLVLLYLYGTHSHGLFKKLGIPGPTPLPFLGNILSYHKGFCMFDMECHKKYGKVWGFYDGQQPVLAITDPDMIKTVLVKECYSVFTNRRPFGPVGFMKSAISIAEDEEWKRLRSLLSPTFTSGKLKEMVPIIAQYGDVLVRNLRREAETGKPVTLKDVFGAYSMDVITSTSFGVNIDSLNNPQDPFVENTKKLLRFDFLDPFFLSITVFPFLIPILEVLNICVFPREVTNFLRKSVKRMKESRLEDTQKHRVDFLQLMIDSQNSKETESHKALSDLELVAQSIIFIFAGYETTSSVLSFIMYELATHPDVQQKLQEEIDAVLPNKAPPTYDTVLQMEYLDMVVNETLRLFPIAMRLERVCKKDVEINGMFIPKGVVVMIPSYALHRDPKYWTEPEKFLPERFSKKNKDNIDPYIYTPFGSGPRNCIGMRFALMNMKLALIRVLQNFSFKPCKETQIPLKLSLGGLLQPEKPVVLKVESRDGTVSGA
Sequence of 3',5'-cyclic-AMP phosphodiesterase 4B (Homo sapiens) (Q07343 whole entry, looked up): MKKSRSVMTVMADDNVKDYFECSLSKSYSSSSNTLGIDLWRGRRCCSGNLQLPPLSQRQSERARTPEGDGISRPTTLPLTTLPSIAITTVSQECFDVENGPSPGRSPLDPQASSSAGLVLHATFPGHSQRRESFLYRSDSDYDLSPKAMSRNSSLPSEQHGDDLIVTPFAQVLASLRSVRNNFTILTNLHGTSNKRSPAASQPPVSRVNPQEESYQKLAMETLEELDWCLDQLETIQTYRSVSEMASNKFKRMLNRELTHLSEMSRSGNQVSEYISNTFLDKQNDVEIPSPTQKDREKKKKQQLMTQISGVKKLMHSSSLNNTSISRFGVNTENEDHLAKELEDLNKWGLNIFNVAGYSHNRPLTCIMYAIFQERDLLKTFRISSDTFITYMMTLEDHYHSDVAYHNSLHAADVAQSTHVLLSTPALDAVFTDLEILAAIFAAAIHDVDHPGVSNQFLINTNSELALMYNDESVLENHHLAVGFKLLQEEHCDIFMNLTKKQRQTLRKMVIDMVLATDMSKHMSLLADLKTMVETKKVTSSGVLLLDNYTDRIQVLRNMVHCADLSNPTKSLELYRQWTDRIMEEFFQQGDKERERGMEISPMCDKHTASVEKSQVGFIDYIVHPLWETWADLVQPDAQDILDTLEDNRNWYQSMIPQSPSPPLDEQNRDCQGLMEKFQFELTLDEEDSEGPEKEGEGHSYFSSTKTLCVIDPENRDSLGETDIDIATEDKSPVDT
Sequence of Cytochrome P450 2C19 (Homo sapiens) (P33261 whole entry, looked up): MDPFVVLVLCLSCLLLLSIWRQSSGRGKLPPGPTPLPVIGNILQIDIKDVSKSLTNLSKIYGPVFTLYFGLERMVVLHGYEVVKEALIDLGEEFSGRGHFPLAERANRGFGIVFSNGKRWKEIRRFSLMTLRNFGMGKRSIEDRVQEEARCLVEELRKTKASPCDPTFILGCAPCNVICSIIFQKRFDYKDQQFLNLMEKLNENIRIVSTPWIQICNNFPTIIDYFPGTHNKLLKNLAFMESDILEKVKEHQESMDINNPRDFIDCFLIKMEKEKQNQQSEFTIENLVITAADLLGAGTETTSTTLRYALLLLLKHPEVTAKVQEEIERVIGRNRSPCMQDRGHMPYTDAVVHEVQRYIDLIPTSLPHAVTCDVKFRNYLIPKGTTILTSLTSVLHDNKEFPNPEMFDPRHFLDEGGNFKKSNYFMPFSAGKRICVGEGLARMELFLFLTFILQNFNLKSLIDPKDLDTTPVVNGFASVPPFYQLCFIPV
Sequence of Ubiquitin carboxyl-terminal hydrolase 1 (Homo sapiens) (O94782 whole entry, looked up): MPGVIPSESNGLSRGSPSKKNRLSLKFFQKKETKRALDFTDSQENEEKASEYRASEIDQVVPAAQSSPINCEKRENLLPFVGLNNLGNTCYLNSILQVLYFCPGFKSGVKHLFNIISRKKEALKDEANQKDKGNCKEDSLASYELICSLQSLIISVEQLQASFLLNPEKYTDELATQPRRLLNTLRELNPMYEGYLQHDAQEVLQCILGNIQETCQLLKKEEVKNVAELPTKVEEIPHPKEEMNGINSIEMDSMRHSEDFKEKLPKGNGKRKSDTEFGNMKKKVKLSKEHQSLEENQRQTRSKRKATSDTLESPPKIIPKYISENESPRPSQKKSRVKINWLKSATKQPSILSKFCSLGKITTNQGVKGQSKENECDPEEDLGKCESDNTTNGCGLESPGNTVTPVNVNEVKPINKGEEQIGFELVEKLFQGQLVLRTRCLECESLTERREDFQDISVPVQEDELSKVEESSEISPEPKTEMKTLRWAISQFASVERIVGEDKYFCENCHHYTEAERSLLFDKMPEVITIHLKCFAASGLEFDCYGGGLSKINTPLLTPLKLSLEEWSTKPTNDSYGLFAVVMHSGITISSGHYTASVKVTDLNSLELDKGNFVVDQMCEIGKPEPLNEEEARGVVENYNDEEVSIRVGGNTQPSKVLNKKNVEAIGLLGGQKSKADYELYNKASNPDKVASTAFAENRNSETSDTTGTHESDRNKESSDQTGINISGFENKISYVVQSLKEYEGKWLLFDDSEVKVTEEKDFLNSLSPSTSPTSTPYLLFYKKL
Sequence of Cytochrome P450 2C9 (Homo sapiens) (P11712 whole entry, looked up): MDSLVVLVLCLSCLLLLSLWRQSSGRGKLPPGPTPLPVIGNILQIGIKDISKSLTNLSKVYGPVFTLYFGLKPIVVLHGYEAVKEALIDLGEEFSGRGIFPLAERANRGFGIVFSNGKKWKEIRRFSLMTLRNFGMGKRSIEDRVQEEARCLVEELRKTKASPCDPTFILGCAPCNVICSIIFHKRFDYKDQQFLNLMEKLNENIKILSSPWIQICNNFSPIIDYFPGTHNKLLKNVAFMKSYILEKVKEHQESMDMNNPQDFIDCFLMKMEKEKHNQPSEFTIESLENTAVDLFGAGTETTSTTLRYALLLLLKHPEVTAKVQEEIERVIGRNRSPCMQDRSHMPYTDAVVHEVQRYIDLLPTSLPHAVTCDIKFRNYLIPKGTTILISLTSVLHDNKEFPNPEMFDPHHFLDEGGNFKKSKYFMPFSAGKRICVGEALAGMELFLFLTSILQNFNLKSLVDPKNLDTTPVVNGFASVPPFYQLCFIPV

As for `CCOC(=O)c1ccc(N2C(=O)c3n[nH]c(-c4cccs4)c3C2c2ccc(Cl)cc2Cl)cc1` (configuration not stated), the Potency was 31.6 µM (active) in assay [1], 25.1 µM (active) in assay [2] and 44.7 µM (active) in [3].

Regarding `Cc1ccc(NC(=O)c2ccc3c(O)c(S(=O)(=O)c4ccccc4)c(=O)[nH]c3c2)cc1Cl`, the Potency in assay [1] is 8.91 µM (active); in assay [2] it was 6.31 µM (active); in assay [5] it was 282 µM (active); in assay [3], 44.7 µM (active). Besides, the Potency entry in assay [4] and in [6] was “inactive” in each case.

`Cc1ccc(-c2cc(C(F)(F)F)c(C#N)c(SCC(=O)O)n2)cc1`: the values for the Potency in assay [1], in assay [2] and in [3] were 44.7 µM (active), 44.7 µM (active) and 126 µM (active), respectively. In addition, the Potency entry in assay [4] is “inactive”.

On to `COc1cc(-c2ccc(N=Nc3ccc4c(S(=O)(=O)O)cc(S(=O)(=O)O)c(N)c4c3O)c(OC)c2)ccc1N=Nc1ccc2c(S(=O)(=O)O)cc(S(=O)(=O)O)c(N)c2c1O`, for which the activity change, negative = inhibition was 15% (inactive) in [7], 0.00688% (inactive) in assay [9], 3.4% (inactive) in assay [19] (at 25.7 µM (top of the series)) and -28.6% [at 7.35 µM] (inactive) in assay [23]. Also, the Potency in assay [8] was 12.6 µM (active) and 20 µM (active); in [11] it was > 20.6 µM (inactive) and > 46 µM (inactive); in assay [12] it was > 20.6 µM (inactive) and > 46 µM (inactive); in [15], 15.8 µM (active); in assay [18] it was 3.98 µM (active) and inactive; in assay [20] it was 17.8 µM (active) and 8.91 µM (active). Further, the results for the Potency in [1], in assay [2] and in [22] were 2.82 µM (active), 2 µM (active) and 28.2 µM (active), respectively. In assay [10], the activity, negative = inhibition was -15.7% (inactive). Moreover, the Potency result in [13], in assay [14], in assay [16], in [17], in [21] and in assay [4] was “inactive” in each case. Besides, the Potency result in assay [3] and in assay [6] was “inactive” each time. For the same compound, the results for the max response in [19] (measured here: cell count channel max response) and in assay [19] (measured here: lipid channel max response) were 1.95% and 8.3%, respectively.
